Source: PubChem BioAssay
MazEF act: increases E. coli MazEF RNase cleavage of RNA; AID 504720; activation, % at 20 µM; P0AE70; FAM/BHQ RNA-DNA oligo cleavage fluorescence, 5 h; hit rate 0.32% among 350,000; in the data active = activation above about 50%
Target sequence (P0AE70 whole entry, looked up): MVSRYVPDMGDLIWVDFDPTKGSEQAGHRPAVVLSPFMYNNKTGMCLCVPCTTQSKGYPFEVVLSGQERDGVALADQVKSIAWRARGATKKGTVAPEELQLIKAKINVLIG
Anthrax LF prot: inhibitors of Bacillus anthracis lethal factor protease | P15917 | multiplex microsphere protease cleavage assay, LF | inhibition, % at 10 µM | hit rate 0.12% among 360,000
BoNT F protease: BoNT F light chain protease inhibition | hit rate 0.22% among 360,000 | Multiplex microsphere protease cleavage assay, flow cytometry | inhibition, % at 10 µM; in the data active = inhibition above about 35%, passing the limit was not always enough; inconclusive = no clear call, values can overlap the other calls
BoNT A protease: inhibitors of Botulinum neurotoxin A light chain protease. inhibition, % at 10 µM. AID 588499. hit rate 0.17% among 360,000. multiplex microsphere protease substrate cleavage, flow cytometry
Autofluor counter: compound fluorescence in toxin protease inhibitor counterscreen; compound autofluorescence counterscreen, microsphere flow cytometry; stronger effect = higher value; hit rate 3.1% among 360,000; fluorescence intensity (no concentration beside the values); AID 624483; in the data active = fluorescence intensity above about 16000; inconclusive = no clear call, values can overlap the other calls
Numbers stand for hits; - = inactive; ? = inconclusive; . = no result given; + = active, no number. Hits are enriched below; roughly 3.6% of the tested compounds scored in any of these assays. Cut-off read from the data, not from the text of the source, unless noted: active = inhibition above about 30%; inconclusive = no clear call, values can overlap the other calls; inactive = below that.

SMILES	MazEF act	Anthrax LF prot	BoNT F protease	BoNT A protease	Autofluor counter
O=C(Nc1nncs1)c1cc(S(=O)(=O)N2CCCCC2)ccc1Cl	-	-	-	-	-
Cc1ccc(N=Cc2ccc[nH]2)c(O)c1	-	-	-	?	21732
O=C(NCc1ccncc1)c1cn(-c2ccccc2)nc1-c1cccnc1	-	-	-	-	-
CN(C)c1nc(N)nc(CSc2nnnn2-c2ccc(F)cc2)n1	-	-	-	-	23095
COc1ccc(O)c(C2NC(CC(C)C)(C(=O)O)C3C(=O)N(Cc4ccccc4)C(=O)C23)c1 (centres undefined)	-	-	-	-	16430
Cc1cc(C)n(-c2nc3ccccc3nc2N2CCN(S(=O)(=O)c3ccc(F)c(C)c3)CC2)n1	-	-	-	-	-
CN(C)c1ccc(-c2ccnc3c2CC(C)(C(=O)NCc2ccc(F)c(F)c2)O3)cc1 (centres undefined)	.	-	-	-	-
Cc1ccc(NC(=O)c2cc(-c3cc(C)c(C)cc3O)n[nH]2)cc1C	-	-	-	-	-
O=C1/C(=C\c2ccc(Cl)c(Cl)c2)N2CCC1CC2	-	32	?	-	-
Cc1[nH]c2ccccc2c1/C=N/NC(=S)NC(C)C	-	-	-	59.2	-
CCOC(=O)c1c(CN2CCOCC2)oc2ccc(OC)cc12	-	-	-	?	21090
CC(C)(Oc1ccc(Cl)cc1)C(=O)NCc1ccncc1	-	-	-	-	20771
CNc1ccc(C=C2C=Cc3ccccc32)cc1	-	-	-	-	-
CC(C)(C)NC(=O)CSc1nsc(SCC(=O)NC(C)(C)C)c1C#N	-	-	-	-	17119
O=C(NCC1CCCO1)C(c1ccc(F)cc1)N(C(=O)Cn1nnc(-c2ccc(F)cc2)n1)c1cccc(O)c1 (centres undefined)	-	-	-	-	-
O=C(Nc1cccc(C(F)(F)F)c1)c1cc(-c2ccco2)on1	-	-	-	-	-
CCOC(=O)c1nnn(-c2ccccc2)c1C	-	-	-	?	24310
Cc1cc(C(=O)N2CCc3ccccc3C2)n[nH]1	-	-	-	-	-
COc1ccc(-c2ccc3c(c2)C2CC3CCN2S(=O)(=O)c2ccccc2C)cc1 (centres undefined)	-	-	-	-	-
CCOc1ccc(Oc2cc(C)nc(SC)n2)nn1	-	-	-	-	-
CCOC(=O)N1CCN(S(=O)(=O)c2ccc(Cl)cc2)CC1	-	-	-	-	-
CCc1nnc(SCC(=O)Nc2ccc(N3CCOCC3)cc2)n1C	-	-	-	-	-
COc1ccc(NC(=S)Nc2cccc(C(C)=O)c2)cc1OC	-	-	35.7	-	-
Cc1nc2ccc(NC(=S)NC(C)C)cc2nc1C	-	-	-	-	22287
O=C(CCc1nnc(CCc2c[nH]c3ccccc23)o1)NC1CCC1	-	-	-	-	-
SMILES	MazEF act	Anthrax LF prot	BoNT F protease	BoNT A protease	Autofluor counter
CCOC(=O)C1CCCN(C(=O)CCc2ccccc2)C1 (centres undefined)	-	-	-	-	-
Cc1ccc(N(C(=O)c2snc(C(N)=O)c2N)C(C(=O)NCc2ccccc2)c2ccncc2)c(C)c1 (centres undefined)	-	-	-	-	-
Cc1cc(C)n2nc(SCC(=O)Nc3ccccc3)nc2n1	-	-	-	-	-
Fc1ccc(-c2cc(C(F)(F)F)nc(-n3cncn3)n2)cc1	-	-	-	-	21601
COc1cc(/C=C(\C#N)c2nc3ccccc3[nH]2)ccc1OC(=O)c1ccco1	56	-	-	-	-
O=C1O[C@@H](c2ccccc2)C[C@@H](O)C(=O)CCc2ccccc21	.	-	-	-	-
CCC(C)NC(=O)CSc1nc2ccsc2c(=O)n1-c1ccc(OC)cc1 (centres undefined)	-	-	-	-	-
COc1ccccc1NC(=O)Nc1nc(CC(=O)NCc2ccc(F)cc2)cs1	-	?	-	-	?
O=C(OCC(=O)N1CCc2ccccc21)[C@@H]1CC(O)CN1S(=O)(=O)c1ccc(Cl)cc1 (some centres undefined)	-	-	-	-	-
O=C(Cc1n[nH]c(=O)[nH]c1=O)N/N=C/c1ccccc1	-	-	-	-	-
c1ccc(-n2ncc3c(NCCN4CCOCC4)ncnc32)cc1	-	-	-	-	16340
COc1ccc(-n2cc3c(-c4cccc(Br)c4)nnc(C)c3n2)cc1	52	-	-	-	48432
Cc1nn(CCOc2ccccc2)c(=O)n1-c1ccccc1	-	-	-	-	22975
c1ccc(-n2ncc3c(NCCN4CCCCC4)ncnc32)cc1	-	-	-	-	-
Fc1ccc(CSc2nncn2NCc2ccccc2)cc1	-	-	-	-	21851
CCC(=O)Nc1nonc1-c1nc2ccccc2n1Cc1ccc(Cl)c(Cl)c1	-	-	-	-	-
COc1ccc(NC(=O)CCC(=O)Nc2nnc(C(F)(F)F)s2)c(OC)c1	-	-	-	-	18599
COc1ccccc1C1C(C(N)=O)=C(C)Nc2ncnn21 (centres undefined)	-	-	-	-	16247
CCOc1cc(/C=C2/SC(=S)N(CC3CCCO3)C2=O)ccc1O (centres undefined)	+	-	-	-	-
Cn1ccsc1=NC(=O)c1cc(S(=O)(=O)N2CCOCC2)ccc1F	-	-	-	-	-
Oc1ccccc1OCc1nc2ccccc2s1	-	-	-	-	22098
CCN(CC)C(=O)COn1c(SCC(=O)N(CC)CC)nc2ccccc2c1=O	-	-	-	-	19592
CCOC1=C2CN(S(=O)(=O)c3ccc(C)cc3)[C@H](c3ccccc3)C[C@@H]2N(S(=O)(=O)c2ccc(C)cc2)[C@H](c2cccc(C)c2)C1	.	-	-	-	-
CCOC(=O)c1[nH]c(C)c(C(=O)NCc2ccccn2)c1C	-	-	-	-	21338
O=C(O)c1cn(-c2ccccc2)nc1-c1ccc(Cl)cc1	-	-	-	-	17250
SMILES	MazEF act	Anthrax LF prot	BoNT F protease	BoNT A protease	Autofluor counter
Cc1cc(C)cc(N(C(=O)Cc2cccs2)C(C(=O)NC2CCCCC2)c2ccccn2)c1 (centres undefined)	-	-	-	?	23274
Cc1nn(-c2ccc(F)cc2)c(Cl)c1/C=N/NC(=O)c1ccc(O)cc1	-	-	-	-	-
COc1ccc(C(=O)NC2=C(C#N)CCC2)cc1OC	-	-	-	-	-
O=C(NC(=S)Nc1cc(Cl)ccc1N1CCOCC1)c1ccc(-c2cccc(Cl)c2)o1	-	-	-	-	16940
CC(=O)N1CCCc2cc(S(=O)(=O)NC(C(=O)NC(C)c3ccccc3)C(C)C)ccc21 (centres undefined)	-	-	-	-	16474
CCN(CC)c1ccc(C=NNc2ccc([N+](=O)[O-])cn2)cc1	75.5	-	-	-	-
COc1cccc(NC(=O)CN(c2cccc(C(F)(F)F)c2)S(C)(=O)=O)c1	-	-	-	-	-
CN(Cc1ccccc1)S(=O)(=O)c1ccc2c(c1)CCC(=O)N2	-	-	-	-	-
CN1CC(c2ccccc2Cl)C2(COc3ccccc3C2=O)C12C(=O)Nc1ccccc12 (centres undefined)	-	-	-	-	20126
COc1ccc(/C(O)=C/Sc2nnc(Cc3ccccc3)o2)cc1	-	-	-	-	24165
O=c1cc(-c2ccccc2)oc2cc(O)c(O)c(O)c12	-	-	-	-	-
